# In the library only some 3% were active in any assay of this set; here they are far more common.
# SENP6 inh: inhibitors of human SENP6 protease; 330,000 tested, 1.8% active; Recombinant SENP6 catalytic domain, aminoluciferin luminescence; AID 2599; inhibition, % at 10 µM;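 active = inhibition above about 50% at the single tested dose, limit read from the data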;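 note: plate controls were DMSO wells with enzyme for no effect and DMSO wells lacking enzyme for full effect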
# Target sequence (Q9GZR1 628-1112 limits assumed): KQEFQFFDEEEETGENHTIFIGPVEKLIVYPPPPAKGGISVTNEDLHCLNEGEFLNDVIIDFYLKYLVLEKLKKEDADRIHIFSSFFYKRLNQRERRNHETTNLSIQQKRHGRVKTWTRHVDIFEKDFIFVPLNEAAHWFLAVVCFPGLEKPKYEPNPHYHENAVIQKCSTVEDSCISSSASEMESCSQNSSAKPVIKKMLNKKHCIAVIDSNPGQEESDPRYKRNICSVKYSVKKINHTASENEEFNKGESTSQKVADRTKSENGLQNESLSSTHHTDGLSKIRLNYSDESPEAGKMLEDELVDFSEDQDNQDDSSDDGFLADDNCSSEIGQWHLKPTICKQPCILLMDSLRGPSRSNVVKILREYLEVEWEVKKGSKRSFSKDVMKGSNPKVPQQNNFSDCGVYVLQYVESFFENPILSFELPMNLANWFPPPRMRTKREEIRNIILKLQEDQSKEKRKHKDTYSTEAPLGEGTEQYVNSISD
# PPC-1+TRAIL kill: kills PPC-1 cancer cells in the presence of TRAIL | 220,000 tested, 0.41% active | PPC-1 cells + TRAIL, ATPLite viability luminescence | cell killing (% activity), % at 4 µM or 5 µM | AID 1443;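 active = cell killing above 50% in the first pass at 4 µM, then a duplicate retest at 5 µM averaging 50% or more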;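 note: plate controls were cells with TRAIL plus DMSO for no effect and medium-only wells lacking cells for full effect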
# TRAIL sens C8: sensitizes caspase-8 expressing cells to TRAIL. NB7+C8 cells + TRAIL, ATPlite viability luminescence. inhibition (viability loss, TRAIL sensitization), % at 10 µM. 360,000 tested, 1% active. AID 624354;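 active = compounds causing at least 50% loss of cell viability in the single-dose screen, relative to plate controls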
# SENP8 block-1: blocks the human protease SENP8. inhibition, % at 10 µM. AID 2540. purified SENP8, Z-RLRGG-aminoluciferin cleavage, luminescence. 330,000 tested, 1.2% active. Q96LD8; in the data active = inhibition above about 50%
# SENP8 block-2: inhibitors of human SENP8 protease; recombinant SENP8, Nedd8 substrate fluorescence; inhibition, % at 20 µM; AID 602440; 360,000 tested, 0.64% active; in the data active = inhibition mostly above about 40%, no sharp cut-off; inactive = mostly below about 27%
# SENP7 block: inhibitors of human SENP7 protease; recombinant SENP7, Z-RLRGG-aminoluciferin luminescence, 40 min; inhibition, % at 5 µM; 330,000 tested, 1.5% active;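 active = inhibition above about 50% at the single test dose, limit read from the data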;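 note: plate controls were DMSO with enzyme for no effect and no enzyme buffer wells for full effect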
# SENP8 confirm: confirmation of human SENP8 protease inhibitors. shares compounds with SENP7 block. Recombinant SENP8, Z-RLRGG-aminoluciferin luminescence, 60 min. inhibition, % at 12.5 µM. 6,200 tested, 40% active;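 active = mean inhibition across replicates above about 50%, limit read from the data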
# SENP6 conf: confirmation of human SENP6 protease inhibitors; AID 488915; shares compounds with SENP7 block; 6,200 tested, 58% active; inhibition, % at 12.5 µM; recombinant SENP6, Z-RLRGG-aminoluciferin luminescence
# SENP7 conf: confirmation of human SENP7 protease inhibitors; shares compounds with SENP7 block; 6,200 tested, 69% active; recombinant SENP7, Z-RLRGG-aminoluciferin luminescence, 40 min; AID 488917; inhibition, % at 12.5 µM
# Casp3 select: caspase-3 inhibition (SENP selectivity assay) | 6,200 tested, 60% active | AID 488918 | inhibition, % at 12.5 µM | purified caspase-3, Z-DEVD-aminoluciferin luminescence, 60 min | shares compounds with SENP7 block;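 active = mean inhibition above about 50%, limit read from the data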;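 note: plate controls were enzyme with DMSO for no effect and wells without caspase-3 for full effect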
# Target sequence (P42574 28-227 limits assumed): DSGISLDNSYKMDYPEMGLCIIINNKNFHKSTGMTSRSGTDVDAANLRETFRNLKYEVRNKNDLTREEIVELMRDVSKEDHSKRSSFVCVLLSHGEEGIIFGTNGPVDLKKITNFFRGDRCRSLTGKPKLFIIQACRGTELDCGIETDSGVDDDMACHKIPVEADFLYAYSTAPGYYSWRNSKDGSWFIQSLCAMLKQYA
# SENP luc ctr: interferes with luciferase luminescence in SENP counter-screen. Pre-incubated SENP8/Z-RLRGG-aminoluciferin, luciferase luminescence interference. AID 488919. shares compounds with SENP7 block. inhibition, % at 12.5 µM. 6,200 tested, 39% active;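 active = mean inhibition above about 50% when retested at one dose, limit read from the data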;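 note: plate controls were DMSO wells with completed reaction for no effect and substrate without enzyme for full effect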
# * = called active by the depositor; i = inactive; . = no result shown.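 Rule for the calls, unless noted: active = mean inhibition above about 50% in the one-dose retest (limit read from the data); inactive = the rest.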
SMILES,SENP6 inh,PPC-1+TRAIL kill,TRAIL sens C8,SENP8 block-1,SENP8 block-2,SENP7 block,SENP8 confirm,SENP6 conf,SENP7 conf,Casp3 select,SENP luc ctr
Cc1ccc(N2CC(C(=O)N3CCC(C(=O)Nc4nnc(C(C)(C)C)s4)CC3)CC2=O)cc1 (stereo not given),3.1,.,-3.4,6.3,5.4,-2.1,.,.,.,.,.
O=C(Nc1cccc(Cl)c1)c1csc([C@H]2C[C@H](O)[C@@H](CO)O2)n1,.,.,3.8,.,16.2,.,.,.,.,.,.
Cc1ccc(-c2nc3cc(NC(=O)C(C)C)ccc3o2)cc1,75.5*,36.0,46.4,34.5,-490.6,83.5*,0.6,5.5,7.1,13.1,9.7
O=C(COc1ccc(Cc2ccccc2)cc1)c1ccc(F)cc1,59.9*,-13.3,-9.0,26.3,1.1,52.0*,19.3,36.1,50.8*,24.7,10.9
CC1CC(=O)N(c2ccc(NCCc3ccccc3)c([N+](=O)[O-])c2)C1=O (stereo not given),-23.2,23.6,3.9,-15.9,35.5,0.5,.,.,.,.,.
O=C(Nc1scc(-c2ccc(Br)cc2)c1C(=O)O)c1ccccc1F,88.0*,.,1.4,86.6*,-36.2,12.5,86.6*,86.0*,67.6*,76.8*,33.4
Cc1cccc(NC(=O)c2ccc3c(Cl)c4c(nc3c2)CCCC4)n1,44.0,35.9,69.9*,9.2,-2.9,87.0*,-1.9,8.2,9.9,21.2,-3.8
CCCOc1cc2c(C#N)c(N3CCCC3)nc(N)c2c(N)n1,84.6*,.,-5.0,66.7*,i,60.8*,38.7,74.9*,38.7,.,0.2
CCC(=NCc1ccco1)c1c(C(F)(F)F)[nH]n(-c2nc3ccccc3s2)c1=O,95.6*,18.0,23.7,88.5*,2.7,95.8*,72.9*,70.4*,90.3*,89.7*,81.0*
CCCC(=O)N1CCC1(C)C(=O)NS(=O)(=O)c1cc2c(cc1C)CCCS2(=O)=O (stereo not given),.,.,7.6,.,15.9,.,.,.,.,.,.
COc1ccc(C(=O)O/N=C(\N)c2ccc(OC)c(OC)c2)cc1,64.0*,.,61.5*,22.9,7.0,81.3*,26.6,16.9,61.2*,41.7,11.3
COCCNC(=O)C1(C)Cc2c(-c3ccc(N(C)C)cc3)ccnc2O1 (stereo not given),.,.,-2.8,.,i,.,.,.,.,.,.
O=c1[nH]c2ccccc2nc1/C=C/c1ccccc1,10.3,18.5,33.6,56.0*,-395.1,56.3*,14.4,27.0,49.1,41.6,16.1
N#Cc1c(N2CCCC2)nc(N)c2c(N)nc(N3CCCC3)cc12,96.6*,10.7,33.3,96.6*,-414.3,97.1*,97.8*,98.0*,97.0*,96.6*,11.2
N/C(=N\OC(=O)c1cccc(Br)c1)c1ccccc1,71.6*,7.0,88.9*,67.3*,14.3,86.0*,67.1*,73.2*,97.2*,81.7*,26.1
Cc1ccc(-n2c(C)nnc2SCC(=O)NC2CCCC2)cc1,-21.5,.,1.4,1.9,2.9,-5.9,.,.,.,.,.
O=c1[nH]c(/C=C/c2ccccc2F)nc2ccccc12,91.7*,.,79.4*,83.4*,i,96.4*,75.6*,78.9*,89.4*,90.9*,22.0
CCOc1ccc(NC(=O)c2ccc(N3CC4CC(C3)c3cccc(=O)n3C4)c(NC(=O)c3cccnc3)c2)cc1 (stereo not given),-8.3,.,14.9,-2.2,7.1,-0.2,.,.,.,.,.
CCC(C)[C@H](NC(=O)N1CC(=O)Nc2ccccc21)C(=O)N[C@H](Cc1c[nH]c2ccccc12)C(=O)O (stereo not given in full),-1.6,.,3.1,-5.3,16.2,1.9,.,.,.,.,.
N#Cc1c(N2CCCC2)nsc1-c1ccccc1,60.3*,.,-26.4,41.8,-24.1,20.1,29.8,33.9,25.4,44.5,51.9*
CC(=O)Nc1ccc(C(=O)N2CCCC(c3cc(C(=O)NCc4cccnc4)no3)C2)cc1 (stereo not given),.,.,-14.4,.,5.6,.,.,.,.,.,.
O=C(Nc1ccc2c(c1)OCO2)c1ccc(Br)s1,74.1*,34.1,40.6,59.9*,11.8,78.3*,71.6*,66.9*,91.5*,65.4*,70.8*
CCC(C)NS(=O)(=O)c1ccc(F)c(C(=O)Nc2c(F)cc(F)cc2Br)c1 (stereo not given),-10.9,1.6,1.4,-12.7,7.0,-0.8,.,.,.,.,.
CC(=O)Nc1ccc(OC(=O)c2ccc(Br)c([N+](=O)[O-])c2)cc1,-17.5,-0.1,-1.3,-15.3,15.0,2.0,.,.,.,.,.
CCOc1ccc(-c2cccc(NC(=O)c3cccs3)c2)nn1,-4.1,.,-9.7,4.5,4.0,5.1,.,.,.,.,.
SMILES,SENP6 inh,PPC-1+TRAIL kill,TRAIL sens C8,SENP8 block-1,SENP8 block-2,SENP7 block,SENP8 confirm,SENP6 conf,SENP7 conf,Casp3 select,SENP luc ctr
CCCCOc1ccc(C(=O)Nc2cc(C)c(OCC(=O)N3CCOCC3)c(C)c2)cc1,-5.8,18.8,12.2,7.8,30.3,18.6,.,.,.,.,.
CC(C)C(=O)Nc1nnc(CSCc2ccccc2F)s1,-18.3,13.2,-12.0,-10.8,2.5,-10.8,.,.,.,.,.
Cc1ccc(NC(=O)CSc2ccccc2)cc1S(=O)(=O)N1CCOCC1,-1.1,.,-14.9,12.6,-28.1,-2.0,.,.,.,.,.
Clc1ncccc1-c1nnn(-c2ccccc2)n1,90.8*,41.9,34.5,86.4*,9.9,89.1*,88.5*,89.8*,99.0*,92.2*,87.6*
COc1ccc2nc(NC(=O)Cc3cccs3)sc2c1,2.1,-1.5,14.3,5.2,17.2,11.1,.,.,.,.,.
O=C(Nc1ccc2ccccc2n1)c1ccccc1,87.6*,.,37.9,87.0*,19.0,93.3*,84.7*,84.9*,97.8*,89.3*,89.0*
O=c1oc(-c2ccccc2)nc2sc3c(c12)CCC3,91.0*,19.2,-0.1,20.2,-71.7,87.5*,51.1*,49.7,39.8,64.4*,28.6
O=C(NCc1cccnc1)c1ccc(-c2cccc(Cl)c2Cl)o1,7.9,25.1,-3.5,2.2,-5.0,90.6*,-29.1,-16.0,-6.4,-4.0,-6.6
COc1ccc(-c2cc(-c3ccc(OC)c(OC)c3)n[nH]2)c(O)c1,94.2*,14.9,-6.9,93.3*,16.0,96.4*,97.1*,97.6*,102.2*,86.3*,95.0*
Cc1cc(C)n2nc(C(=O)Nc3ccc4c(c3)OCO4)nc2n1,-7.6,36.7,7.4,-5.3,-4.3,3.6,.,.,.,.,.
Nc1ccc(C(=O)OCC(=O)NC(=O)c2ccccc2)cc1[N+](=O)[O-],-1.3,.,7.1,1.9,8.6,-1.9,.,.,.,.,.

# Screening data (PubChem BioAssay)
